Assay in all cases: DAPPL (digital affinity profiling via proximity ligation, sequencing); 10 mM Tris-HCl pH 7.5, 50 mM NaCl, 1 mM DTT, 4% glycerol, room temperature, 30 min; GST-TFs on glutathione beads, 16-mer random dsDNA library, 0.1% formaldehyde crosslink after washing; high values mean tight binding
One assay addresses T1, FEV (Homo sapiens, UniProt Q99581 1-238).
T1 sequence: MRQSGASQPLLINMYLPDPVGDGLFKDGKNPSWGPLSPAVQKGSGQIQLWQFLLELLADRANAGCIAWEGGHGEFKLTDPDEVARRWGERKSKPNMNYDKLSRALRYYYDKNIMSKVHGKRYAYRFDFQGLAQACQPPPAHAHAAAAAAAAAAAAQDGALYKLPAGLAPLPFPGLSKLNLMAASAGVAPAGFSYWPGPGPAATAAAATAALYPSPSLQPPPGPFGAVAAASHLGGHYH
To be noted: protein: recombinant; tags: N-terminal GST; dsDNA, one strand shown. A digest of the protocol: (§1)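 Pools were built from human transcription factors expressed in yeast as GST fusions, captured on glutathione beads and DNA-barcoded, along with a tag-only sample. Incubation with 200 nmole of a 16-mer random double-stranded DNA library lasted 30 min at room temperature in Tris/NaCl/DTT/glycerol buffer, and was followed by washing, 0.1% formaldehyde crosslinking, proximity ligation, PCR amplification and Illumina NextSeq500 sequencing. Binding signal is the quotient of each hexamer's read frequency for a factor and its frequency for the tag-only sample.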

In the next assay the target is ETV5 (Homo sapiens, UniProt P41161 1-510). To be noted: protein: recombinant; tags: N-terminal GST; dsDNA, one strand shown. An outline of the steps: as §1
The next assay concerns the target HSF1 (Homo sapiens, UniProt Q00613 1-529). As to conditions: protein: recombinant; tags: N-terminal GST; chain copies: 3; dsDNA, one strand shown. A digest of the protocol:
as §1

The target of the next assay is T2, SPIC (Homo sapiens, UniProt Q8N5J4 1-248).
T2 sequence: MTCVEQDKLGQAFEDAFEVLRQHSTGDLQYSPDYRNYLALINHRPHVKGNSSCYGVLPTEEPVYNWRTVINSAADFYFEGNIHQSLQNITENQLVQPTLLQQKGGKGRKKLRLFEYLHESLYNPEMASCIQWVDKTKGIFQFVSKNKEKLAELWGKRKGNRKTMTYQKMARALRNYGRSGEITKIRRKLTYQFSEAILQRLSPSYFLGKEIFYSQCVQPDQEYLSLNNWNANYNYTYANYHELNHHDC
As to conditions: protein: recombinant; tags: N-terminal GST; dsDNA, one strand shown. A digest of the protocol: as §1

The target of the next assay is ELF4 (Homo sapiens, UniProt Q99607 1-663). As to conditions: protein: recombinant; tags: N-terminal GST; dsDNA, one strand shown. A digest of the protocol:
as §1

The next assay deals with T3, ELK4 (Homo sapiens, UniProt P28324-2 1-405).
T3 sequence: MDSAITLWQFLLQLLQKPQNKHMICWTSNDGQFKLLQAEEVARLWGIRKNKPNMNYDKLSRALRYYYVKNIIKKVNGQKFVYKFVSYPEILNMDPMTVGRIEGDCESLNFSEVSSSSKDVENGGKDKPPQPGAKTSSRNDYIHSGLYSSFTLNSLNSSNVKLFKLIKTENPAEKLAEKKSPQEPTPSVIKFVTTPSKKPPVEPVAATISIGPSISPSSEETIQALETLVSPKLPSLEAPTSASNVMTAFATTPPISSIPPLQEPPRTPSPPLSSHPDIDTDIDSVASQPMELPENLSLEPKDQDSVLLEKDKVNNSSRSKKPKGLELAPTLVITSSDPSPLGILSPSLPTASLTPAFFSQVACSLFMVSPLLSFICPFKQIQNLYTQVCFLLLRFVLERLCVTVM
To be noted: protein: recombinant; tags: N-terminal GST; dsDNA, one strand shown. An outline of the steps:
as §1

For another assay, the target named is T4, ETV2 (Homo sapiens, UniProt O00321 1-342).
T4 sequence: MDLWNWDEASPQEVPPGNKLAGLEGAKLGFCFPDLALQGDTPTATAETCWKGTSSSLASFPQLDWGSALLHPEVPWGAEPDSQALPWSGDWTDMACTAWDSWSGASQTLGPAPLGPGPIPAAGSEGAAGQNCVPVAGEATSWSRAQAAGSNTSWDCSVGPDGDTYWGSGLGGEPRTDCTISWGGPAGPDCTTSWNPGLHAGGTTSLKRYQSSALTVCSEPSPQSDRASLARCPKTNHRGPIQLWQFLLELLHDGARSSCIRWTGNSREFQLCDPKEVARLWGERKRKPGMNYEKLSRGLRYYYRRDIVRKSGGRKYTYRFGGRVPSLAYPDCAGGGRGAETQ
To be noted: protein: recombinant; tags: N-terminal GST; dsDNA, one strand shown. A digest of the protocol: as §1

In another assay the target is T5, ELF3 (Homo sapiens, UniProt P78545 1-371).
T5 sequence: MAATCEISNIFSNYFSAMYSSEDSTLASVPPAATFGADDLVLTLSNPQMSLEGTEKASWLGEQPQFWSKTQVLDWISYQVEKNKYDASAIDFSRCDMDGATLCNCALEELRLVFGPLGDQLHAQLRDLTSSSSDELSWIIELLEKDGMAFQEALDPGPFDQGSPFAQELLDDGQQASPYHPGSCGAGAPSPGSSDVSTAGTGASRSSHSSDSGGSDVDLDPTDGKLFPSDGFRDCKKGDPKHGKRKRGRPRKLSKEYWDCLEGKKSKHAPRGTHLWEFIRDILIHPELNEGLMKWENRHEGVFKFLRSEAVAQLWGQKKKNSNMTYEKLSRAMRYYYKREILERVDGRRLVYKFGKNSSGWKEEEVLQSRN
To be noted: protein: recombinant; tags: N-terminal GST; dsDNA, one strand shown. An outline of the steps:
as §1

The next assay deals with CRX (Homo sapiens, UniProt O43186 1-299). As to conditions: protein: recombinant; tags: N-terminal GST; dsDNA, one strand shown. An outline of the steps: as §1
Another assay addresses ETV1 (Homo sapiens, UniProt P50549 1-477). As to conditions: protein: recombinant; tags: N-terminal GST; dsDNA, one strand shown. A digest of the protocol: as §1
The target of the next assay is T6, ERF (Homo sapiens, UniProt P50548 1-548).
T6 sequence: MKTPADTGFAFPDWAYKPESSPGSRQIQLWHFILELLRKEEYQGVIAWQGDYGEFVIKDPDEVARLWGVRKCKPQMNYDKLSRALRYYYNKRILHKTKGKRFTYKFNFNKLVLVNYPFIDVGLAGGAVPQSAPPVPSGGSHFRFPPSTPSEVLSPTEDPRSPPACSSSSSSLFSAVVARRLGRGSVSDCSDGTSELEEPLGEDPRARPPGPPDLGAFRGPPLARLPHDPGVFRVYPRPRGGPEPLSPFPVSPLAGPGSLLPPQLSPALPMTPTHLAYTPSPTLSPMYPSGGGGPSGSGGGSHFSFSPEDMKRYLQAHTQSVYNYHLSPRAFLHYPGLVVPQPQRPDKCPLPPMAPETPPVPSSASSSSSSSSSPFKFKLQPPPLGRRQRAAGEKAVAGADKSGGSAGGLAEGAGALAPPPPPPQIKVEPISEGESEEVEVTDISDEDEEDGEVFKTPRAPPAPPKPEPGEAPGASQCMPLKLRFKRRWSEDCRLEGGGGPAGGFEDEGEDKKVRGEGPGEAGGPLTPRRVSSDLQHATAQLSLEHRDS
To be noted: protein: recombinant; tags: N-terminal GST; dsDNA, one strand shown. An outline of the steps: as §1

Another assay deals with T7, ETV3L (Homo sapiens, UniProt Q6ZN32 1-361).
T7 sequence: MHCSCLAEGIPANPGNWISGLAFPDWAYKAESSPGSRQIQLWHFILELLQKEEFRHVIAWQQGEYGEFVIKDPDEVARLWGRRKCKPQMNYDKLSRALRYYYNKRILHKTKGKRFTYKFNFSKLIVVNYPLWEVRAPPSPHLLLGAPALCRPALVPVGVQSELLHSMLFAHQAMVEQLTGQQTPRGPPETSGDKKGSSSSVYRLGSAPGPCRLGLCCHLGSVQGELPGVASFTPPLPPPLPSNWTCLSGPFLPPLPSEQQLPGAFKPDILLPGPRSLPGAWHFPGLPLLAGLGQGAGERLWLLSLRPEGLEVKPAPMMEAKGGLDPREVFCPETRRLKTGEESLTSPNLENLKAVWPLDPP
To be noted: protein: recombinant; tags: N-terminal GST; dsDNA, one strand shown. An outline of the steps: as §1

For the next assay, the target named is T8, ETS2 (Homo sapiens, UniProt P15036 1-469).
T8 sequence: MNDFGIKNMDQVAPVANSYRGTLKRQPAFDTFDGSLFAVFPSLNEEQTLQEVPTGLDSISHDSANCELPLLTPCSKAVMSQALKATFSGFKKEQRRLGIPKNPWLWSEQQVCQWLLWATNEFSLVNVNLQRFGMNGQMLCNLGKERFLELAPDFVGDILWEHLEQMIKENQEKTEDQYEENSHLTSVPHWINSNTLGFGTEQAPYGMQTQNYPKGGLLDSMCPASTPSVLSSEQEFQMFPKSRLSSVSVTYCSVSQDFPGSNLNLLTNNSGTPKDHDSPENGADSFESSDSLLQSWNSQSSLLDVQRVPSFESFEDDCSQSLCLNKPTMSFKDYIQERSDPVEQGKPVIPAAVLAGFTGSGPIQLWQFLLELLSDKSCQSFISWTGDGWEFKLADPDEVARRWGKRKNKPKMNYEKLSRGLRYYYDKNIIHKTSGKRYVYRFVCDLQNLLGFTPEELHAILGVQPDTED
As to conditions: protein: recombinant; tags: N-terminal GST; dsDNA, one strand shown. An outline of the steps: as §1

For a further assay, the target named is T9, SPDEF (Homo sapiens, UniProt O95238 1-335).
T9 sequence: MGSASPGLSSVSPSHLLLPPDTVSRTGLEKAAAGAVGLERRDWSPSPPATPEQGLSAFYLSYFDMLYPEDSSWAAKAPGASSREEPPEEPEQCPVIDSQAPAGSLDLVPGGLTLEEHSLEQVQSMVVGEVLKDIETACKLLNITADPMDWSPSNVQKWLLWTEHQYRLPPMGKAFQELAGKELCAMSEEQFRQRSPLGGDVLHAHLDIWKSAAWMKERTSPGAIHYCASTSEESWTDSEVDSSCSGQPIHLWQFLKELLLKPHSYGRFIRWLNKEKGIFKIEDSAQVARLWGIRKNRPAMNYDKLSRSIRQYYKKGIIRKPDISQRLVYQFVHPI
To be noted: protein: recombinant; tags: N-terminal GST; dsDNA, one strand shown. A digest of the protocol: as §1

The next assay deals with T10, ETV7 (Homo sapiens, UniProt Q9Y603 1-341).
T10 sequence: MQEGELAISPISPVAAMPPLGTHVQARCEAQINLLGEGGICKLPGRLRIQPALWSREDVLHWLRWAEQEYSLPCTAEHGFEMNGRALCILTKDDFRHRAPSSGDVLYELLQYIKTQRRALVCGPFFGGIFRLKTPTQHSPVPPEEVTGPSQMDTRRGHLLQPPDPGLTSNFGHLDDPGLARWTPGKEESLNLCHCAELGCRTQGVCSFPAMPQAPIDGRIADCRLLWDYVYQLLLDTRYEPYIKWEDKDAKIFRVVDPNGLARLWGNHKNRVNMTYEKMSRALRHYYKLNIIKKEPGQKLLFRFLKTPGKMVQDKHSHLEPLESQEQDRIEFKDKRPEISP
To be noted: protein: recombinant; tags: N-terminal GST; dsDNA, one strand shown. A digest of the protocol:
as §1

The target of the next assay is T11, ELF5 (Homo sapiens, UniProt Q9UKW6-2 1-255).
T11 sequence: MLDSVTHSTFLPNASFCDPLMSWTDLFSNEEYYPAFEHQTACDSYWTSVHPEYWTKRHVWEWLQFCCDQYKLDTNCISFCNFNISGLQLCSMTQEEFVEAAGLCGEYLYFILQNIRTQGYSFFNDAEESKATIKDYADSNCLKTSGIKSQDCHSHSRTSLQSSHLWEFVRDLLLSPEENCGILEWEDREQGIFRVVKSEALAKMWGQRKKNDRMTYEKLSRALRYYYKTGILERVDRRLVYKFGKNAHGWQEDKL
To be noted: protein: recombinant; tags: N-terminal GST; dsDNA, one strand shown. A digest of the protocol:
as §1

Another assay deals with T12, ETV3 (Homo sapiens, UniProt P41162-2 1-143).
T12 sequence: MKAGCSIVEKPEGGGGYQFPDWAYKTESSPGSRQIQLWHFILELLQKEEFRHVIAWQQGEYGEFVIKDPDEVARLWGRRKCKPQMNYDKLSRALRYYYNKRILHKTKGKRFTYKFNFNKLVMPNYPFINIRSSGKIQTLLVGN
As to conditions: protein: recombinant; tags: N-terminal GST; dsDNA, one strand shown. A digest of the protocol:
as §1

The next assay deals with ETV6 (Homo sapiens, UniProt P41212 1-452). To be noted: protein: recombinant; tags: N-terminal GST; dsDNA, one strand shown. A digest of the protocol: as §1
ETV6, sequence (P41212 whole entry): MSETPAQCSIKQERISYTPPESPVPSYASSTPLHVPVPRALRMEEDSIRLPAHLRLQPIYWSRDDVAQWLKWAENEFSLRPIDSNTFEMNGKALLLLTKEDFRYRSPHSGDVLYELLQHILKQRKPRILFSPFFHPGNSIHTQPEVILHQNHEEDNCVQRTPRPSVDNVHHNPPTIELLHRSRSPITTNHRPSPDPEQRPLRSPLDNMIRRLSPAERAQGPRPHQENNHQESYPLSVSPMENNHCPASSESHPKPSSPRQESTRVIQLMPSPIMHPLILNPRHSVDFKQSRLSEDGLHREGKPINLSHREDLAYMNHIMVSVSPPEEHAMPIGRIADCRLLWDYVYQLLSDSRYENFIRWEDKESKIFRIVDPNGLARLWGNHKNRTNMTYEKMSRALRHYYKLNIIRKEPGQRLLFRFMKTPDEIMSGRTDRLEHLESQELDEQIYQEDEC

ETV5, sequence (P41161 whole entry): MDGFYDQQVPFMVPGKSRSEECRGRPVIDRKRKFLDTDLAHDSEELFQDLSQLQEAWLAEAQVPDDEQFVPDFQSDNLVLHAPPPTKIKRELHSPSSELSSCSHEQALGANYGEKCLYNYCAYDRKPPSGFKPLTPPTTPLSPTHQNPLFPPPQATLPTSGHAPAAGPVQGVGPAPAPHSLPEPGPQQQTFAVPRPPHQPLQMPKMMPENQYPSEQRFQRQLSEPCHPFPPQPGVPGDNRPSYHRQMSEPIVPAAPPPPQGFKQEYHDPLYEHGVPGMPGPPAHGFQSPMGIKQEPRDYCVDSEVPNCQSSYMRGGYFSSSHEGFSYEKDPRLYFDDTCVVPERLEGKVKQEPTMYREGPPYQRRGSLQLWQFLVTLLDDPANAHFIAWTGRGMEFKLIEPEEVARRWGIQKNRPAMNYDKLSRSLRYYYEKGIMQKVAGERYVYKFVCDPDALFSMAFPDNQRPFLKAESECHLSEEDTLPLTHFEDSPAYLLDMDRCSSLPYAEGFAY
ETV1, sequence (P50549 whole entry): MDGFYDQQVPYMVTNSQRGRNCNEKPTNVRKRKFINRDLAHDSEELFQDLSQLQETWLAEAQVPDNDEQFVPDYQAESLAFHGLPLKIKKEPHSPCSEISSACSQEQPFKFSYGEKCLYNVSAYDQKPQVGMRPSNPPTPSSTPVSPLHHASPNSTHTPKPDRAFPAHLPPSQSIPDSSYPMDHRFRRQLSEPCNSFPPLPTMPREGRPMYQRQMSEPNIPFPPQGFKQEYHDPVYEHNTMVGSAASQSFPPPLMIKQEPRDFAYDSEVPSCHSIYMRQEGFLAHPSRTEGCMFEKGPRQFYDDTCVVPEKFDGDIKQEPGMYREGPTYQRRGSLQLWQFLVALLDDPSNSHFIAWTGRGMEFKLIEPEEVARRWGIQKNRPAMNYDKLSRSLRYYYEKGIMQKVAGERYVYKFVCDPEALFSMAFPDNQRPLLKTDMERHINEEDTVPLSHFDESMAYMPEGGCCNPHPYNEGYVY
ELF4, sequence (Q99607 whole entry): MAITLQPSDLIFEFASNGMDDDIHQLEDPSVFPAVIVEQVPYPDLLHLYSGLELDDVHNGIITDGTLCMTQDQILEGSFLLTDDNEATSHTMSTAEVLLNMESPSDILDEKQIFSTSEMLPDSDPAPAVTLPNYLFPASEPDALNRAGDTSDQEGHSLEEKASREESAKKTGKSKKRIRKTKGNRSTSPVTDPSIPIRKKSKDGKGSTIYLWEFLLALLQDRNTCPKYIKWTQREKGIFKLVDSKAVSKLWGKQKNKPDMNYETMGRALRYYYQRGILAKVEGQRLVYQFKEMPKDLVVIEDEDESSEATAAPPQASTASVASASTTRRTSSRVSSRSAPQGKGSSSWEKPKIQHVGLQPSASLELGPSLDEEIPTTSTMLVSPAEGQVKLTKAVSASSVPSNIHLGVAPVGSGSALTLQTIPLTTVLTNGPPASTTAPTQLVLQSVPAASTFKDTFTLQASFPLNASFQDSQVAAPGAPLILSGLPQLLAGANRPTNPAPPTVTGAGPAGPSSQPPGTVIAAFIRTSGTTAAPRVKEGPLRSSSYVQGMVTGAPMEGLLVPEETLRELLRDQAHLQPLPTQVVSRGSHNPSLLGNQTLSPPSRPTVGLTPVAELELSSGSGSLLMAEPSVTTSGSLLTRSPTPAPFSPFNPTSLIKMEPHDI
HSF1, sequence (Q00613 whole entry): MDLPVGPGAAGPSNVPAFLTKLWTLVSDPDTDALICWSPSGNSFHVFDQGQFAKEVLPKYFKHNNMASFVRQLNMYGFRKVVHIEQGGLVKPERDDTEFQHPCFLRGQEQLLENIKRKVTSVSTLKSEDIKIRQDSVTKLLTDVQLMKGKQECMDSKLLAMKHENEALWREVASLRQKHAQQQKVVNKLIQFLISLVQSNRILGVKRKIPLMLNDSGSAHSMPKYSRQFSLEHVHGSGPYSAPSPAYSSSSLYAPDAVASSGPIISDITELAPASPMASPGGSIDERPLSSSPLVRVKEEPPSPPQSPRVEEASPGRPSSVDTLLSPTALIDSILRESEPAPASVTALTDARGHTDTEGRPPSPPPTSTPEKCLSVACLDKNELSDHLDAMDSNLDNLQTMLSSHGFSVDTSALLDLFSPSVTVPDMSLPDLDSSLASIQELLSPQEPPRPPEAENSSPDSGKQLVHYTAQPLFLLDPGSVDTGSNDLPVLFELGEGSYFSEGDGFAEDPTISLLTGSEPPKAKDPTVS
CRX, sequence (O43186 whole entry): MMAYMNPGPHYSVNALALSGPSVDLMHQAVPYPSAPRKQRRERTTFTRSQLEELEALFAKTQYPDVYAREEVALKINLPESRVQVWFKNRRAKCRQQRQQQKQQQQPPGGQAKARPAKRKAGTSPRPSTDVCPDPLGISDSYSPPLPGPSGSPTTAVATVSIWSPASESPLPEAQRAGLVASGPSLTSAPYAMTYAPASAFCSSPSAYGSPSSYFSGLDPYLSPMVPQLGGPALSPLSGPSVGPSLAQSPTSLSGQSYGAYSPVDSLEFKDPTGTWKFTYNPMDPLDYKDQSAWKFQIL

Consider TTAACG, for which the binding signal in the assay with FEV is 1.13 fold enrichment (6-mer frequency, TF over GST control); in the assay with ETV5, 1.22 fold enrichment (6-mer frequency, TF over GST control); with HSF1 it was 1.73 fold enrichment (6-mer frequency, TF over GST control); with SPIC it was 1.11 fold enrichment (6-mer frequency, TF over GST control); with ELF4, 1.15 fold enrichment (6-mer frequency, TF over GST control); with ELK4 it was 1.17 fold enrichment (6-mer frequency, TF over GST control). Moreover, the binding signal in the assay with ETV2 is 1.17 fold enrichment (6-mer frequency, TF over GST control); with ELF3, 1.27 fold enrichment (6-mer frequency, TF over GST control); in the assay with CRX it was 2.66 fold enrichment (6-mer frequency, TF over GST control); with ETV1, 1.19 fold enrichment (6-mer frequency, TF over GST control); in the assay with ERF, 1.15 fold enrichment (6-mer frequency, TF over GST control); with ETV3L it was 1.17 fold enrichment (6-mer frequency, TF over GST control). Also, the binding signal was 1.23 fold enrichment (6-mer frequency, TF over GST control) with ETS2; 1.23 fold enrichment (6-mer frequency, TF over GST control) with SPDEF; 1.13 fold enrichment (6-mer frequency, TF over GST control) with ETV7; 1.14 fold enrichment (6-mer frequency, TF over GST control) with ELF5; 1.16 fold enrichment (6-mer frequency, TF over GST control) with ETV3; 1.17 fold enrichment (6-mer frequency, TF over GST control) with ETV6.
